Tau fil binding – qHTS Assay for Tau Filament Binding; Microtubule-associated protein tau (Homo sapiens), P10636; recombinant tau filaments, thioflavin S fluorescence, 15 h; filaments grown with octadecylsulfate alongside compound; Potency, µM (series often up to 57.1 µM), for the others: top-dose activity change, negative = inhibition; 71,000 compounds, 2% hits; AID 596, 2007;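 also: % is scaled to controls: 0 for no effect and ±100 for the full control effect; actives lower thioflavin S fluorescence by blocking filaments or displacing dye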
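Thioflavine S fluorescence (ex 450, em 510 nm) reports filaments formed from 1 uM human tau plus 30 uM ODS over 15 h at 37 C (10 mM HEPES pH 7.4, 100 mM NaCl, 5 mM DTT); compounds displacing dye or blocking filaments lower signal.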
Pol III holo inh – qHTS Assay for Inhibitors of DNA Polymerase III Holoenzyme System. reconstituted DNA polymerase III holoenzyme replication, biochemical. Potency, µM (series often up to 57.1 µM), inactives show top-dose activity change, negative = inhibition. 71,000 compounds, 0.25% hits; also: % is scaled to controls: 0 for no effect and ±100 for the full control effect
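Reconstituted *E. coli* holoenzyme (0.35 nM Pol III, 1 nM beta, 154 nM SSB, 2 nM primase) was preincubated with compound for 15 min at RT. Synthesis on 1.4 nM ssM13Gori ran 35 min, then was stopped with PicoGreen/EDTA and read as dsDNA fluorescence.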
HEK293 cAMP ctrl – qHTS Assay for Agonists of the Thyroid Stimulating Hormone Receptor: Activators of Intracellular cAMP Concentrations in Parental HEK 293. parental HEK293 CNG cAMP sensor, membrane potential fluorescence. Potency, µM (highest dose often 57.1 µM), for the others: top-dose activation, usual class: activators. 73,000 compounds, 2.5% hits; also: % of control where 0% means no effect; nearly all actives have a fitted effect of over 55% in size
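Counterscreen for endogenous-receptor signalling: CNG-channel HEK 293 cells report cAMP rise by membrane depolarization. After 60 min dye equilibration with 100 uM RO 20-1724, compounds incubated 30 min before bottom-read fluorescence at 590 nm.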
TSHR agonist – qHTS Assay for Agonists of the Thyroid Stimulating Hormone Receptor; HEK293-CNG-TSHR cells (CNG channel as cAMP sensor), membrane potential dye, cAMP; Potency, µM (series often up to 57.1 µM), for the others: at the highest dose activation, actives largely listed as activators; 73,000 compounds, 0.48% hits; active = well fitted activation curve with a large enough effect in the main read-out, with a control signal flat, not every such curve was filed as active; inconclusive = small, poorly fitted or top-dose-only effect, or a change in a side signal; inactive = no such curve, though single readings can be large or run the other way; % of control where 0% means no effect;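 also: the control signal comes from parental cells without the receptor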
Target sequence (P16473 whole entry, looked up): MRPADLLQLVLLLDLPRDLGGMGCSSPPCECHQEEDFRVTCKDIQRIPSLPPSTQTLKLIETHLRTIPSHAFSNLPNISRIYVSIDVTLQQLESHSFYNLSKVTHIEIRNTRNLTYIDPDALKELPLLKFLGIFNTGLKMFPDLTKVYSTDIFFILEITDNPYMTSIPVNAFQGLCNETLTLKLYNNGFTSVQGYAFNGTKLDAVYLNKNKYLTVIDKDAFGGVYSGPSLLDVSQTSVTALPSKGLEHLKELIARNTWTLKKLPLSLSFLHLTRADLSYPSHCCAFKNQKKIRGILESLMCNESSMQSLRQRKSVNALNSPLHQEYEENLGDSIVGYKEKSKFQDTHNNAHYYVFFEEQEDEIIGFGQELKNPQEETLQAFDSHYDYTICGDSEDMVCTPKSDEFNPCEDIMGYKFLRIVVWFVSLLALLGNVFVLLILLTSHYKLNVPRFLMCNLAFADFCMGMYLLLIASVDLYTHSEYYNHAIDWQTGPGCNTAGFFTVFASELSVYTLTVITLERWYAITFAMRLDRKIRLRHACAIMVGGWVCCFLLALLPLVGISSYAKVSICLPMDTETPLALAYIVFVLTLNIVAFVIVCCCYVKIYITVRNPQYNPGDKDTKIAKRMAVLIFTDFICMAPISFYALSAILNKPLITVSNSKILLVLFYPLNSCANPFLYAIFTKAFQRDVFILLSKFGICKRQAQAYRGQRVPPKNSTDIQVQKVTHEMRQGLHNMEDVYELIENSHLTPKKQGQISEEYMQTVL
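cAMP rise detected as CNG-channel membrane depolarization by fluorescent dye (emission 590 nm), 30 min after compound, following 60 min dye loading containing 100 uM RO 20-1724 at room temperature. Cells: TSHR/CNG HEK 293, with parental CNG HEK 293 as control.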
Hsp90 Hop PPI – qHTS Assay for Disrupters of an Hsp90 Co-Chaperone Interaction | AlphaScreen TPR2A-His6 binding biotin-Hsp90 C-terminal peptide | AID 595, 2007 | Hsp90 C-terminal peptide / TPR2A (Hop) interaction, human | Potency, µM (highest dose often 57 µM), without a hit: top-dose activity change, negative = inhibition | 71,000 compounds, 0.44% hits; active = well fitted curve in either direction with a large enough effect; inconclusive = small, poorly fitted or top-dose-only effect, or another doubt; also: % is scaled to controls: 0 for no effect and ±100 for the full control effect
Starred values were filed as active, the others as inactive; i = inactive; ? = inconclusive; . = no result given; ! = a repeat was not active; [ ] = another dose, or the depositor's remark. In the library only some 5.1% were active in any assay of this set; here they are far more common. Unless noted, calls follow the shape of the dose curve; as a rule, active = well fitted curve in the direction sought with a large enough effect; inconclusive = small, poorly fitted or top-dose-only effect, or another doubt; inactive = no such curve, though single readings can be large; an effect the other way counts as inactive or inconclusive. Potency is read from the fitted curve at half-maximal effect.

SMILES	Tau fil binding	Pol III holo inh	HEK293 cAMP ctrl	TSHR agonist	Hsp90 Hop PPI
c1csc(CCNc2ncnc3sc4c(c23)CCC4)c1	74%	-4%	20µM*	?	-3%[2.3 µM]
CCOC(=O)c1[nH]c(COC(=O)C2CC(=O)N(Cc3ccccc3)C2)c(C(=O)OCC)c1C (stereo not drawn)	10%	-3%	25µM*	?	-7%
C=C(Br)CN(C)CC(=C)Br	-1%[11.4 µM]	-8%[11.4 µM]	-7%[11.4 µM]	6%[11.4 µM]	-3%[11 µM]
N#Cc1ccccc1-c1ccc2ncnc(N3CCNCC3)c2c1	8%	-1%	3%	5%	3%
O=C1c2c(O)ccc(O)c2C(=O)c2c(NCCNCCO)ccc(NCCNCCO)c21	4µM*	1µM*	-2%[25.6 µM]	-20%[25.6 µM]	16µM*!
COc1ccc(-c2nc(CS(=O)(=O)CC(=O)NCCc3cc(OC)ccc3OC)c(C)o2)cc1	5%	-1%	25µM*	?	-8%
Nc1nc(C(=O)O)c(N=Nc2ccccc2)c(=O)[nH]1	5µM*	2%[11.4 µM]	16%[11.4 µM]	2%[11.4 µM]	-27%[11 µM]
COc1ccc(CNc2cc(-c3cccc(NS(C)(=O)=O)c3)ncn2)c(OC)c1	-3%	-3%	3%	11%	-9%
CC(C)(C)c1ccc(OCC(=O)O)c(Cl)c1	1%[11.4 µM]	0%[11.4 µM]	11%[11.4 µM]	6%[11.4 µM]	-2%[11 µM]
O=C(O)CCCC(=O)OCCCCc1cccs1	7%	-4%	5%	2%	-1%
COc1ccc2nc(C)cc(SCC(=O)O)c2c1	-5%	2%	3%	-3%	-3%
CN(C)c1ccc(NC(=O)Cn2cc3c(n2)CCCC3)cc1	13µM*	-11%	?	?	?
COc1ccc(-c2nc3cnc(N4CCN(C)CC4)nc3n(Cc3cccc(OC)c3)c2=O)cc1	70%	5%	7%	9%	?
O=C(c1cccc(F)c1)N1CCC2(CCCN(Cc3ccccc3)C2)CC1	7%	-9%	27%	14%	2%
CN(Cc1ccco1)c1ncncc1-c1ccc2c(c1)OCO2	-6%	-6%	18%	25µM*	-11%
C[C@@H]1C=C[C@](Cc2ccccc2)(C(=O)NCCCNc2ncc(C(F)(F)F)cc2Cl)N1C(=O)c1ccccc1	49%	-11%	25µM*	?	2%
CC(=O)N[C@@H](CC(=O)O)C(=O)O	15%[25.6 µM]	-2%[25.6 µM]	-16%[25.6 µM]	-13%[25.6 µM]	-6%[26 µM]
COc1ccc(OC)c(N)c1	13µM*	1%	-17%	-10%	-29%
COc1ccc2oc(-c3ccccc3)c(C(N)=O)c2c1	354%	-7%	?	?	0%
CCN(CC)c1ccc2c(c1)CCCN2	25µM*	-5%	1%	7%[11.4 µM]	16µM*
CC(=O)NCCNc1nc(-c2ccccc2Cl)nc2ccccc12	0%	-5%	9%	10%	-1%
C[C@@H]1O[C@@H](n2cc(F)c(=O)[nH]c2=O)[C@H](O)[C@@H]1O	8%	-3%	16%	.	-7%
CC1(c2ccncc2)Nc2ccccc2-c2nc3ccccc3n21 (stereo not drawn)	-28%	-1%	6%	25µM*	5%
Nc1ccc(-c2ccc(Nc3cc(S(=O)(=O)O)c(N)c4c3C(=O)c3ccccc3C4=O)cc2)c(S(=O)(=O)O)c1	-9%[11.4 µM]	-2%[11.4 µM]	2%[11.4 µM]	-3%[11.4 µM]	-10%[11 µM]
CC(C)CO/N=C1/C[C@@H](O)[C@@H](O)[C@@H]2[C@H]3C(=O)N(c4ccc(F)cc4F)C(=O)[C@@H]3CC[C@H]12	.	.	-8%[11.4 µM]	0%[11.4 µM]	.
SMILES	Tau fil binding	Pol III holo inh	HEK293 cAMP ctrl	TSHR agonist	Hsp90 Hop PPI
O=C(c1ccncc1)N1CCC2(CCN(Cc3ccncc3)CC2)CC1	-3%	7%	11%	0%	-4%
COc1cccc(Nc2ncc3nc(C)c(=O)n(Cc4cccs4)c3n2)c1	153%	-2%	3.2µM*	?	-7%
CCOC(=O)CCc1c(C)c2ccc(OC(C)C(=O)OCC)c(C)c2oc1=O (stereo not drawn)	23%	1%	20µM*	?	9%
O=C(O)C1CC(=O)N(Cc2ccccc2)C1 (stereo not drawn)	1%	1%	1%	-1%	-5%
CCN(CC)CC(=O)Nc1cc(C)c2c(=O)oc3ccccc3c2n1	-8%	-4%	4%	4%	-2%
O=c1c(-c2cccc(Cl)c2)nc2cncnc2n1Cc1ccccc1Cl	6.3µM*	-7%	?	?	-1%
Cc1cc2cc(CN3C(=O)c4ccccc4C3=O)ccc2n1C	20µM*	-9%	13%	-2%	-10%
CC(C)COC(=O)C(C#N)c1nc2ccccc2nc1N1CCN(Cc2ccc3c(c2)OCO3)CC1 (stereo not drawn)	2µM*	1%	?	?	-5%
CC(C)C(O)(C(C)C)C(C)C	-5%[11.4 µM]	-10%[11.4 µM]	-3%[11.4 µM]	5%[11.4 µM]	-2%[11 µM]
CC(C)CO/N=C1/C[C@@H](O)[C@@H](O)[C@@H]2[C@@H]3C(=O)N(c4cccc(Oc5ccccc5)c4)C(=O)[C@H]3CC[C@H]12	.	.	-1%[11.4 µM]	-5%[11.4 µM]	.
CCOC(=O)c1cnc(-n2nc(C)cc2C)nc1NCc1ccc2c(c1)OCO2	5%	-4%	2%	2%	-2%
CCOC(=O)C1CCN(c2ncnc3c2oc2ccccc23)CC1	14%	-1%	25µM*	?	0%
c1cncc(-c2cncnc2NC2CCNCC2)c1	-17%	-13%	7%	4%	2%
Cc1ccccc1-c1cncnc1NCc1cccs1	1%	-8%	16µM*	?	-1%
CCN(CC)c1ccc(NC(=O)CN2CCN(c3ccc(F)cc3)CC2)cc1	?	-6%	-2%	-14%	-25%
Cc1ccc(-c2nnc3sc(C4COc5ccccc5O4)nn23)cc1 (stereo not drawn)	32%	-8%	25µM*	?	6%
COc1ccc(-c2cc(C(=O)N/N=C/c3ccc(O)cc3)[nH]n2)cc1	.	.	-8%	10%	.
COC(=O)c1ccc(OC)c(CSc2nnc(COc3cccc(C)c3)o2)c1	6%	8%	?	?	?
CN(C)Cc1ccccc1-c1nc(NC2CCNCC2)c2ccccc2n1	27%	25µM*	-9%	3%	-1%
COc1ccc(NC(=O)N2CC3(CCN(C(=O)c4c(C)noc4C)CC3)C2)cc1	-1%	-6%	13µM*	?	-1%
O=c1c(-c2cccs2)nc2cnc(N3CCNCC3)nc2n1C1CC1	i	-9%	-15%	-7%	-2%
O=S(=O)(c1ccccc1)N1CCC2(CCCN(Cc3ccccc3)C2)CC1	4%	-3%	16µM*	?	0%
O=C(Nc1ccc2c(c1)OCO2)c1cnn2c(C(F)(F)F)cc(-c3ccco3)nc12	0.5µM*	-2%	-4%	-18%	-4%
O=C(CC(=O)c1cc(Cl)ccc1O)c1ccccc1	25µM*	0%	22%	30%	-8%
CCOc1ccccc1OCc1nn2c(-c3ccc(C)cc3)nnc2s1	160%	-1%	25µM*	?	-2%

Bioassay records: PubChem, National Center for Advancing Translational Sciences (NCATS)
